“And” between values parts separate entries of the source, which are not always exact repeats. Identical values can stand only once. Records with an inconclusive call do not appear. The source made the active and inactive calls. Unless noted, calls follow the shape of the full dose curve.
Potency is read from the fitted curve at half-maximal effect.

The nature of one test: Primary qHTS to identify inhibitors of SARS-CoV-2 cell entry (AID 1645846). Also: nearly all actives have a fitted effect of over 45% in size. To be noted: SARS-CoV-2 pseudovirus cell entry assay, luminescence; activity change, negative = inhibition: at 57.1 µM (top of the series) unless noted; series mostly up to 57.1 µM. The method in brief:
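HEK293-ACE2 (Expi293F, stable hACE2), 1500 cells/well, o/n 37C; cpd 23 nL pin, 1 h; MLV-PP w/ SARS-CoV-2-S (Wuhan-Hu-1, Δ19 C-term); 48 h 37C; Bright-Glo luminescence; normalized vs S-PP and bald PP.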
Consider `C[C@@H](NCCCc1cccc(C(F)(F)F)c1)c1cccc2ccccc12`, for which the Potency was 20 µM (active). Still for that read-out and setting: under `NC1[C@H]2CN(c3nc4c(cc3F)c(=O)c(C(=O)O)cn4-c3ccc(F)cc3F)C[C@@H]12` (some centres not stated) stands “inactive”. On the same count and under the same terms, under `Fc1ccc(C(OCCN2CCN(CCCc3ccccc3)CC2)c2ccc(F)cc2)cc1` stands 17.8 µM (active); under `COC(=O)C1=C(C)NC(C)=C(C(=O)OC(C)C)C1c1cccc2nonc12` (configuration not stated), “inactive”. `CC(C)[N+](C)(CCOC(=O)C1c2ccccc2Oc2ccccc21)C(C)C`: the activity change, negative = inhibition stood at 2.34%. As for `O=C(c1ccc(OCCN2CCCCC2)cc1)c1c(-c2ccc(O)cc2)sc2cc(O)ccc12`, the Potency is 31.6 µM (active). Still for that read-out and setting: under `CCCCc1oc2ccc(NS(C)(=O)=O)cc2c1C(=O)c1ccc(OCCCN(CCCC)CCCC)cc1` stands 11.2 µM (active). Regarding `Nc1cc(-c2ccncc2)c[nH]c1=O`, the Potency entry is “inactive”. Consider `COCCCC/C(=N\OCCN)c1ccc(C(F)(F)F)cc1`, for which the activity change, negative = inhibition is 2.14%.

Regarding `CC(c1cc2ccccc2s1)N(O)C(N)=O` (configuration not stated), the activity change, negative = inhibition is 4.54% and -93%. For `COC(=O)C(c1ccccc1Cl)N1CCc2sccc2C1` (configuration not stated), the Potency entry was “inactive”.

As to `Cc1oncc1C(=O)Nc1ccc(C(F)(F)F)cc1`, the Potency result is “inactive” and the activity change, negative = inhibition is -15.8%. Regarding `CNCC[C@@H](Oc1ccccc1C)c1ccccc1`, the activity change, negative = inhibition is -15.9%.

As for `CCOc1ccc2ccccc2c1C(=O)N[C@@H]1C(=O)N2[C@@H]1SC(C)(C)[C@@H]2C(=O)O`, the Potency entry is “inactive”. Still for that read-out and setting: for `CCN(CC)C(=S)SSC(=S)N(CC)CC` the value was 891 nM (active) and 7.94 µM (active); for `CC(=O)CCCCn1c(=O)c2c(ncn2C)n(C)c1=O`, “inactive”; for `Cc1c(OCC(F)(F)F)ccnc1CS(=O)c1nc2ccccc2[nH]1` (configuration not stated), “inactive”. Same read-out and setting: for `COc1cc(NCc2ccc3nc(N)nc(N)c3c2C)cc(OC)c1OC` the value was 2.82 µM (active).

Regarding `CCOC(=O)[C@H](CCc1ccccc1)N[C@@H](C)C(=O)N1[C@H](C(=O)O)C[C@@H]2CCC[C@@H]21`, the Potency result is “inactive”. `O=C1c2c(O)ccc(O)c2C(=O)c2c(NCCNCCO)ccc(NCCNCCO)c21`: the activity change, negative = inhibition is -94.5% and -97.6%. `NS(=O)(=O)Cc1noc2ccccc12`: the Potency entry is “inactive”. For `Nc1ccc(O)c(C(=O)O)c1`, the activity change, negative = inhibition amounted to 2.37%. Regarding `Nc1nc2c(ncn2COCCO)c(=O)[nH]1`, the Potency entry was “inactive”. In the case of `CC(C)C[C@H](NC(=O)[C@H](CCc1ccccc1)NC(=O)CN1CCOCC1)C(=O)N[C@@H](Cc1ccccc1)C(=O)N[C@@H](CC(C)C)C(=O)[C@@]1(C)CO1`, the activity change, negative = inhibition is -96% and -97.8%. `OC(Cn1cncn1)(Cn1cncn1)c1ccc(F)cc1F`: the activity change, negative = inhibition was -13.6% and -9.57%. Consider `COc1nc(N)nc2c1ncn2[C@@H]1O[C@H](CO)[C@@H](O)[C@@H]1O`, for which the Potency entry was “inactive”. On the same count and under the same terms, for `O[C@@H](CNC[C@H](O)[C@H]1CCc2cc(F)ccc2O1)[C@@H]1CCc2cc(F)ccc2O1` the value was 22.4 µM (active). For the molecule `Clc1ccc(C(c2ccccc2Cl)C(Cl)Cl)cc1` (configuration not stated), the activity change, negative = inhibition is -40.6%. On to `CC(=O)Oc1cc2c(s1)CCN(C(C(=O)C1CC1)c1ccccc1F)C2` (configuration not stated), for which the Potency entry is “inactive” and the activity change, negative = inhibition is -16.4%. Consider `CC(C)NCC(O)c1ccc(O)c(O)c1` (configuration not stated), for which the Potency entry was “inactive” and the activity change, negative = inhibition is -10.8%. For the molecule `O=NN(CCCl)C(=O)NC1CCCCC1`, the Potency result was “inactive” and the activity change, negative = inhibition is -8.29%.

As to `COc1cc([C@@H]2c3cc4c(cc3[C@H](O)[C@H]3COC(=O)[C@H]23)OCO4)cc(OC)c1OC`, the activity change, negative = inhibition was -79.7%. As for `CC(C)C[C@H](NC(=O)[C@H](Cc1ccccc1)NC(=O)c1cnccn1)B(O)O`, the activity change, negative = inhibition was -95.1%. On to `CC(C)(C)NC(=O)[C@H]1CC[C@H]2[C@@H]3CC[C@H]4NC(=O)C=C[C@]4(C)[C@H]3CC[C@]12C`, for which the Potency result is “inactive”.

`CN(C)CCCN1c2ccccc2CCc2ccc(Cl)cc21`: the Potency was 28.2 µM (active).

Regarding `CCN(CC)CCNC(=O)c1c(C)[nH]c(/C=C2\C(=O)Nc3ccc(F)cc32)c1C`, the Potency was 25.1 µM (active).

A short description of a further test: Primary qHTS for inhibitors of nuclear receptor binding SET domain protein 2 (NSD2) in an isogenic RCH-ACV NSD2 p.E1099K mutant (9B) (AID 1645876; active = well fitted curve in the direction sought with a large enough effect; an effect the other way counts as inactive or inconclusive; also: nearly all actives have a fitted effect of over 70% in size). To be noted: RCH-ACV NSD2 E1099K (9B) viability, CellTiter-Glo, 72 h; series mostly up to 44.9 µM.
Regarding `Fc1ccc(C(OCCN2CCN(CCCc3ccccc3)CC2)c2ccc(F)cc2)cc1`, the Potency is 6.68 µM (active) and 11.8 µM (active). On the same count and under the same terms, for `O=c1[nH]c2ccccc2n1C1CCN(CCCC(c2ccc(F)cc2)c2ccc(F)cc2)CC1` the value was 23.7 µM (active) and 5.78 µM (active); for `O=c1oc2ccccc2c(O)c1C(CC(O)c1ccc(-c2ccc(Br)cc2)cc1)c1ccccc1` (configuration not stated), “inactive”. Still for that read-out and setting: under `C[C@]12C/C(=C/O)C(=O)C[C@@H]1CC[C@@H]1[C@@H]2CC[C@@]2(C)[C@H]1CC[C@]2(C)O` stands 13.3 µM (active).

Another test can be described thus: Primary qHTS for inhibitors of nuclear receptor binding SET domain protein 2 (NSD2) in an RCH-ACV wild type WT cells (2C) (AID 1645877; active = well fitted curve in the direction sought with a large enough effect; an effect the other way counts as inactive or inconclusive; also: nearly all actives have a fitted effect of over 70% in size). The note with it: RCH-ACV (leukaemia line) NSD2 WT (2C) viability, CellTiter-Glo, 72 h; series mostly up to 44.9 µM.
For `Fc1ccc(C(OCCN2CCN(CCCc3ccccc3)CC2)c2ccc(F)cc2)cc1`, the Potency was 5.96 µM (active) and 9.34 µM (active). Same read-out and setting: for `O=c1[nH]c2ccccc2n1C1CCN(CCCC(c2ccc(F)cc2)c2ccc(F)cc2)CC1` the value was 16.8 µM (active) and 5.78 µM (active). The same measure, in the same setting: under `C[C@]12C/C(=C/O)C(=O)C[C@@H]1CC[C@@H]1[C@@H]2CC[C@@]2(C)[C@H]1CC[C@]2(C)O` stands 23.7 µM (active).

Values taken from PubChem BioAssay (NCATS).
